Assay outcomes (PubChem)
Shown are actives, neighbours in structure and some others; about 11% of the full set was active somewhere.
ALOX12 inhib – qHTS Assay for Inhibitors of 12-hLO (12-human lipoxygenase); AID 1452, 2008; Potency, µM (highest dose often 57.1 µM), inactives show top-dose activity change, negative = inhibition, hits mostly inhibitors; purified 12-hLO, xylenol orange hydroperoxide absorbance; hit rate 0.12% among 150,000; Polyunsaturated fatty acid lipoxygenase ALOX12 (Homo sapiens), P18054; active = well fitted curve in the direction sought with a large enough effect; inconclusive = small, poorly fitted or top-dose-only effect, or another doubt; inactive = no such curve, though single readings can be large; an effect the other way counts as inactive or inconclusive; also: potency is read from the fitted curve at half-maximal effect; nearly all actives have a fitted effect of over 55% in size
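Lipoxygenase turnover measured by absorbance at 573 and 405 nm after Fe-XO development. Human 12hLO 150 nM, arachidonate 40 uM, pH 7.0 Hepes buffer with detergent; 15 min compound preincubation, 30 min reaction.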
ALDH1A1 block – qHTS Assay for Inhibitors of Aldehyde Dehydrogenase 1 (ALDH1A1). Aldehyde dehydrogenase 1A1 (Homo sapiens), P00352. Purified ALDH1A1, NADH fluorescence, propionaldehyde substrate. Potency, µM (top dose mostly 75.3 µM), for inactives: at the highest dose activity, negative = inhibition, hits mostly inhibitors. hit rate 7.3% among 220,000;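 also: potency is read from the fitted curve at half-maximal effect; plate controls were no enzyme wells and a reference inhibitor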
IMPase Li inh – qHTS Assay for Identifying the Cell-Membrane Permeable IMPase Inhibitors: Potentiation with Lithium; hit rate 0.35% among 210,000; CHO-M1 cells, IP1 TR-FRET (IP-One), carbachol + lithium; Potency, µM (doses to about 59.4 µM), for inactives: at the highest dose activity, negative = IMPase inhibition, usual class: inhibitors; active = well fitted curve in the direction sought with a large enough effect; inconclusive = small, poorly fitted or top-dose-only effect, or another doubt; inactive = no such curve, though single readings can be large; an effect the other way counts as inactive or inconclusive;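 also: IP1 builds up when IMPase is blocked and the TR-FRET signal falls; potency is read from the fitted curve at half-maximal effect; plate controls were basal vehicle for no effect and high inhibitor control for full effect; nearly all actives have a fitted effect of over 50% in size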
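CHO cells stably expressing M1 receptor (2000/well) were cultured 16–30 h, then exposed to compounds with a small lithium addition for 30 min at 37C. IP1 was measured by TR-FRET competition; AC50 from Hill fits.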
IMPase inh – qHTS Assay for Identifying the Cell-Membrane Permeable IMPase Inhibitors; Inositol monophosphatase 1 (Rattus norvegicus), P97697; CHO-M1 cells, IP1 accumulation, HTRF TR-FRET ratio; inhibition (IP1 accumulation), % at 46.1 µM; 120,000 tested, under 10 active; AID 901, 2007; active = well fitted curve in the direction sought with a large enough effect in the signal ratio, not every such curve was filed as active; inconclusive = small, poorly fitted or top-dose-only effect, or a change in a side signal; inactive = no such curve, though single readings can be large or run the other way; the % refers to the signal ratio;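 also: cells stimulated with carbachol in lithium chloride buffer; plate controls were DMSO basal wells for no effect and reference inhibitor wells for full effect; higher means more IMPase inhibition seen as more IP1 and lower FRET ratio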
Target sequence (P97697 whole entry, looked up): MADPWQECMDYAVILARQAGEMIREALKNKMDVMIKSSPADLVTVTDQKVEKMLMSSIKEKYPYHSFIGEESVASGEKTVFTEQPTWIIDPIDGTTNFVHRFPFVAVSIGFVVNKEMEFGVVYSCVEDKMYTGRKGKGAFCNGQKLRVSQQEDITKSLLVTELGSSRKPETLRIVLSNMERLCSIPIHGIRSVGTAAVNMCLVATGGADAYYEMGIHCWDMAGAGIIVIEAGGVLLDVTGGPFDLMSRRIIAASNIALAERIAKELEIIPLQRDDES
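Elevated IP1 in lysates lowers TR-FRET signal (665/620 ratio and 620 channel reported). Cells were CHO-M1, given carbachol (50 uM as added) plus 50mM LiCl, pH 7.4, 30 min, 37C; compounds titrated up to 46 uM; AC50 by Hill equation.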
PNC assembly inh – High Content Assay for Compounds that inhibit the Assembly of the Perinucleolar Compartment; PC3M PTB-GFP, PNC prevalence imaging, 16 h; active compounds read low; activity change (PNC), negative = inhibition, % at 10 µM; hit rate 3.1% among 140,000;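 active = readout at or below -70, meaning at least 70% loss of cells showing the perinucleolar compartment, a nuclear body marking cancer cells; inconclusive = readout between -30 and a set limit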;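 also: plate controls were DMSO wells for no effect and camptothecin positive control wells for full effect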
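Compounds are pinned in duplicate onto adhered PC3M cells stably expressing GFP-tagged PTB and incubated 16 h at 37 C. Cells are then fixed, nuclei stained with Hoechst, and PNC-positive cells counted.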
HPGD block – qHTS Assay for Inhibitors of HPGD (15-Hydroxyprostaglandin Dehydrogenase); purified HPGD, NADH fluorescence kinetic, PGE2 substrate; Potency, µM, for inactives: at the top dose activity change, negative = inhibition, hits mostly inhibitors; hit rate 4.3% among 150,000; 15-hydroxyprostaglandin dehydrogenase [NAD(+)] (Homo sapiens), P15428; AID 894, 2007; also: potency is read from the fitted curve at half-maximal effect
Target sequence (P15428 whole entry, looked up): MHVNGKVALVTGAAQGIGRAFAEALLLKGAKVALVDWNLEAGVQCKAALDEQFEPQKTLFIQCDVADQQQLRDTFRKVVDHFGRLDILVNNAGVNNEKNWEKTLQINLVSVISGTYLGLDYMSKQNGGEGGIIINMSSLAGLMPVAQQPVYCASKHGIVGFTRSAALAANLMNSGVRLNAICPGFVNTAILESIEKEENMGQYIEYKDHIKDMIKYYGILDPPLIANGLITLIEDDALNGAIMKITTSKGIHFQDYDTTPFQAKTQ
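NADH formation kinetics: reaction with 30 uM PGE2 and 1 mM NAD+ (final), 20 nM enzyme, Tris-HCl pH 8 with Tween 20, after 15 min compound preincubation at room temperature. Fluorescence change, last versus first of five reads.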
Numbers without * were called inactive; u = inconclusive; x = no result shown; ! = not confirmed by another sample; [ ] = remark or other dose. Unless noted, calls follow the shape of the dose curve; as a rule, active = well fitted inhibition curve with a large enough effect (not every such curve was filed as active); inconclusive = small, poorly fitted or top-dose-only effect, or another doubt; inactive = no such curve, though single readings can be large or run the other way. Unless noted, % is scaled to controls: 0 for no effect and ±100 for the full control effect.

SMILES | ALOX12 inhib | ALDH1A1 block | IMPase Li inh | IMPase inh | PNC assembly inh | HPGD block
COc1ccccc1NC(=O)CN1CCN(CC(=O)Nc2ccc(F)cc2)CC1 | 3% | 25µM* | 18%[38.3 µM] | -4 | 45 | -19%
CCOC(=O)C1CCCN(C(=O)c2sc3nc(C)nc(N(CC)CC)c3c2C)C1 (stereo unspecified) | 2% | 3% | -4% | -13 | -2 | 14µM*
CC(C)NC(=O)NC(=O)COC(=O)c1ccc(OC(F)(F)F)cc1 | 1% | 7% | 4% | x | -89* | -14%
N/C(CC/C(N)=N/O)=N\O | 1%[11.4 µM] | 0%[13.5 µM] | -2% | x | x | -9%
O=C1CC(c2ccccc2F)C2=C(COC2=O)N1 (stereo unspecified) | x | 18µM* | -8% | x | x | x
COc1cc(OC)c(C2CC(=O)Nc3ccc4ccccc4c32)cc1OC (stereo unspecified) | x | x | x | 8 | x | x
CCCCC(=O)NC(c1cccs1)c1cc(Cl)c2cccnc2c1O (stereo unspecified) | x | 7.1µM* | 5% | x | x | x
CCCC(c1nnnn1Cc1ccc(F)cc1)N1CCN(CC)CC1 (stereo unspecified) | x | 22µM* | -2% | x | x | x
O=C(O)c1ccccc1SC1CC(=O)N(c2ccccc2)C1=O (stereo unspecified) | -3% | 2.5µM* | 0% | x | 64 | -4%
Cc1ccc(S(=O)(=O)Nc2nc3c(s2)C(=O)CC(C)(C)C3)cc1 | x | 32µM* | -16% | x | x | x
CCN(CC)S(=O)(=O)c1cccc(C(=O)N2CCCCC2)c1 | 0% | -2% | 4%[38.3 µM] | -12 | u | -9%
Cc1cc(C)nc(NS(=O)(=O)c2ccc(NC(=O)c3ccc(S(=O)(=O)N4CC(C)OC(C)C4)cc3)cc2)n1 (stereo unspecified) | -3% | -4% | 7% | 4 | -9 | -13%
CCc1c(O)c2c(c(O)c1C(C)=O)C(=O)c1c(cc(O)c(C(=O)O)c1C(=O)O)C2=O | -19%[11.4 µM] | 7%[13.5 µM] | -9% | x | x | -12%
CCCCOc1cccc(C(=O)N(Cc2ccc(Cl)cc2)C2CCS(=O)(=O)C2)c1 (stereo unspecified) | x | x | x | -8 | x | x
Cc1cccc(Oc2ccc(NC(=O)CCC(=O)OCC(=O)c3ccc(Br)cc3)cc2)c1C | x | x | x | 5 | x | x
COCCn1c(C)cc(C2=NNC(=Nc3ccc(Cl)cc3Cl)SC2)c1C | -13% | 25µM* | 5%[38.3 µM] | 1 | u | -11%
CC1CCCC(NC(=O)COC(=O)c2cc(S(=O)(=O)N3CCCCC3)ccc2N2CCOCC2)C1C (stereo unspecified) | -7% | 10µM* | 27%[38.3 µM] | -3 | 26 | -8%
CCCCN(CC)CCCNC(=O)CC1Oc2ccccc2NC1=O (stereo unspecified) | 5% | 20% | 67%[38.3 µM] | -2[1.84 µM] | -109* | 3%
C/C(=N\Nc1ccc(C(=O)O)cc1)c1nc2ccccc2n1C | -2% | 5% | 5% | -11 | -14 | 16µM*
CCn1c(C(=O)N2CCCC(C(=O)NCCCc3ccccc3)C2)cc2sccc21 (stereo unspecified) | 7% | u | 16% | 1 | 179 | -15%
Cc1ccccc1C(=O)NCC(=O)O | x | 5% | 2% | x | x | x
COc1cc(CCC(=O)OCC(=O)Nc2ccccc2OC(F)F)cc(OC)c1OC | x | 4% | -1% | x | x | x
COC(=O)[C@H]1C[C@@H]1[C@H](NS(=O)(=O)c1ccc(-c2ccccc2)cc1)c1ccccc1 | 0% | -2% | 1% | x | x | -12%
Cc1ccc(CC(=O)Nc2nc3ccccc3[nH]2)cc1C | -2% | -1% | -1%[38.3 µM] | 0 | -14 | -6%
CO[C@@H]1C=CO[C@]2(C)Oc3c(C)c(O)c4c(O)c(c(C=NN5CCN(C)CC5)c(O)c4c3C2=O)NC(=O)C(C)=CC=C[C@H](C)[C@H](O)[C@H](C)[C@H](O)[C@H](C)[C@H](OC(C)=O)[C@H]1C | -6%[25.6 µM] | -2%[20.9 µM] | 6% | -1[20.6 µM] | x | -3%
